From PubChem BioAssay AID720553 (National Center for Advancing Translational Sciences (NCATS), 2013) come the findings set out here.

Among all 340,000 compounds or so, about 3,300 (0.97%) were called active. Many of the other results were omitted from the sample, so actives are more common in it than they were. A number with no mark means an inactive call.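 How the source made its calls: active means maximum activity change below -70%; inconclusive means maximum activity change from -70% to -50%; inactive means maximum activity change above -50%.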
On the % scale 0 is the no-effect control and ±100 the full control effect.

The test system of this assay is Potassium voltage-gated channel subfamily H member 2, brain isoform KCNH2 3.1 (human). The experiment in a line: qHTS for Inhibitors of KCHN2 3.1: Mutant qHTS. The conditions noted are these: U2OS KCNH2 3.1, thallium flux FluxOr; hits give low values. The procedure, abridged:
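Thallium flux via FluxOr fluorescence (Red40 quencher, 45 min loading) in U2OS cells virally expressing the KCNH2 3.1 isoform (1.77 x 10^8 /mL virus, overnight at 37 C). Rate constants from 2-min kinetic reads post-stimulation, normalised to positive and negative controls.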
In general terms: Quantitative high-throughput screening tests each substance at several concentrations.
In the case of `COc1ccc(Nc2nc(-c3ccccc3)cs2)cc1`, the activity change is -83.5% (active).
As to `C#Cc1cc(N2CCN(C(=O)c3ccoc3)CC2)n2nc(-c3cccc(Cl)c3)cc2n1`, the activity change was 2.49%.
In the case of `COc1ccc(NC(=O)c2sc3nc(C)nc(N4CCN(c5ccccn5)CC4)c3c2C)c(OC)c1`, the activity change was -30.8%.
In the case of `O=C(CC(CC(=O)c1ccccc1)c1ccco1)c1ccccc1` it was -1.01%; in that of `N=c1n(CCc2ccccc2)c2ccccc2n1Cc1ccccc1F`, -48.9%.
With `CCCCN1C(=O)C(CC(=O)NC(c2ccccc2)c2ccccc2)CC(C(=O)N2CCOCC2)=C1C` (stereo not drawn), the activity change was -3.63%.
The value for `COc1cccc(C(=O)N2CCCC(CCC(=O)NCc3ccc(F)c(F)c3)C2)c1` (stereo not drawn) was -33.7%.
For `COC(=O)[C@H](Cc1ccccc1)NC(=O)N1CC(C)OC(C)C1` (stereo partly drawn), the activity change was -5.69%.
In the case of `Cc1ccc([C@@H]2CC=C(C(=O)O)[C@H](c3cccc(Cl)c3)N2S(=O)(=O)c2ccc(C)cc2)cc1` it was -83.7% (active); in that of `COc1ccc(NC(=O)CN2C(=O)CSC2=O)cc1`, 5.91%.
As for `COC(=O)[C@H]1C[C@H](OC(=O)NCc2ccccc2)[C@@]2(O)CN(S(=O)(=O)c3ccc(C)cc3)CC2[C@H]1C(=O)OC` (stereo partly drawn), the activity change was 2.28%.
For the compound `CC1CCN(C(=O)CSc2nnc(-c3ccco3)n2N)CC1`, the activity change is 13.4%.
Consider `Cc1ccc2sc(N(CCN(C)C)C(=O)/C=C/c3cccs3)nc2c1C`, for which the activity change was -90.5% (active).
For the compound `CC1(C(=O)OCC(=O)Nc2ncc(Cl)cc2Cl)CC1(Cl)Cl` (stereo not drawn), the activity change was 0.747%.
With `COc1ccc(C(=O)NC2CC2)cc1OC1CCN(Cc2ccc(SC)cc2)CC1`, the activity change was -111% (active).
Regarding `c1ccc2c(c1)nnn2-c1ccncc1`, the activity change is 1.83%.
For `Cc1ccc(S(=O)(=O)N2CCOCC2)cc1NC(=O)CSc1nnc(N)s1`, the activity change is 1.46%.
In the case of `CC(Sc1ccc(S(=O)(=O)N2CCN(C)CC2)cn1)C(=O)NC1CCCC(C)C1C` (stereo not drawn) it was -1.67%; in that of `Cc1c(NC(=O)COC(=O)/C=C/c2cccc(F)c2)c(=O)n(-c2ccccc2)n1C`, 1.3%; in that of `C/C(COc1ccccc1)=N\NC(=O)c1nnn(-c2nonc2N)c1-c1ccc(C)cc1`, 1.24%.
In the case of `Cc1cc(/C=C2/SC(=O)N(CC(=O)OC(C)C)C2=O)c(C)n1C` it was -7.88%; in that of `O=C(O)CCCN1C(=O)C2C3c4ccccc4C(c4ccccc43)[C@@H]2C1=O` (stereo partly drawn), -134% (active).
In the case of `CCN(C(=O)COC(=O)CCOc1cccc(C)c1)c1c(N)n(Cc2ccccc2)c(=O)[nH]c1=O` it was 11.4%.
For the compound `CCOC(=O)C1CCCN(S(=O)(=O)c2ccc(-n3cnnn3)c(C)c2)C1` (stereo not drawn), the activity change was 10.1%.
For the compound `O=C(NCc1nnnn1-c1ccc(Cl)cc1)c1ccc2c(c1)OCO2`, the activity change is -10.1%.
In the case of `Cn1c(=N)n(CC(O)c2cccs2)c2ccccc21` (stereo not drawn) it was -1.02%; in that of `COc1cccc(N2CC(NS(=O)(=O)c3cccs3)CC2=O)c1` (stereo not drawn), -5.41%.
`NC(=S)NN=Cc1ccc(OC(=O)COc2cc(Cl)c(Cl)cc2Cl)cn1`: the activity change is -0.923%.
Take `C[C@H](NC(=O)c1nc[nH]c1C(=O)NCC(=O)OC(C)(C)C)c1ccccc1`: the activity change is -20.8%.
On to `Cc1cccc(NC(=O)CSCC(=O)Nc2nnc(C3CC3)s2)c1`, for which the activity change is -6.65%.
As to `O=[N+]([O-])c1cccc(S(=O)(=O)N2CCCCCC2)c1`, the activity change was -16.9%.
On to `COc1cc(NC(=O)c2[nH]cnc2C(N)=O)cc(C(=O)Nc2cccc(C(F)(F)F)c2)c1`, for which the activity change is -24.6%.
In the case of `COCC(=O)Nc1c(C(=O)N2CCCC2)oc2ccccc12`, the activity change was 6.72%.
The value for `CC(C)Oc1ccc(CN2CCC(n3nccc3NC(=O)c3cccnc3)CC2)cc1` was -80.6% (active).
As for `COc1ccc(N2CC(NS(=O)(=O)c3ccc4ccccc4c3)CC2=O)cc1` (stereo not drawn), the activity change was -102% (active).
On to `Cc1cccc(C)c1NC(=O)N1CC(C)OC(C)C1` (stereo not drawn), for which the activity change was -192% (active).
Consider `CC1=C(C(=O)OCC2CCCCC2)C(c2ccc(F)cc2)NC(=O)N1` (stereo not drawn), for which the activity change is -100% (active).
In the case of `CCOC(=O)c1[nH]ncc1CN1CCCC(C(=O)c2ccc(OC)cc2C)C1` (stereo not drawn) it was -6.21%; in that of `O=C1NN(c2ccccc2)C(=O)/C1=C/c1ccc(-c2cccc(C(=O)O)c2)o1`, 28.7%.
In the case of `COc1ccc(-c2nc(N)ncc2-c2ccc(Cl)cc2)c(O)c1` it was -191% (active); in that of `O=C1NC(Cc2ccccc2)c2nc3ccc(Br)cc3c(=O)n2-c2cc3ccccc3cc21` (stereo not drawn), -16.2%.
In the case of `CC(C)NC(=O)Nc1ccc2c(c1)C(=O)N([C@H](C)CO)C[C@H](C)[C@@H](CN(C)Cc1ccc(C(F)(F)F)cc1)OCCCC[C@@H](C)O2` it was -29.9%; in that of `C[C@@H]1CN([C@H](C)CO)C(=O)CCCn2nncc2CO[C@@H]1CN(C)S(=O)(=O)c1cccc(C#N)c1`, -103% (active).
With `CC(OC(=O)c1cccnc1Cl)C(=O)NC1CCCCC1` (stereo not drawn), the activity change was 22.3%.
Regarding `COCC(=O)N(C)C[C@H]1Oc2cc(Br)ccc2S(=O)(=O)N([C@H](C)CO)C[C@H]1C`, the activity change is -6.83%.
In the case of `O=C(c1ccc(N2CCCC2=O)cc1)N1CCN(c2ccc(C(F)(F)F)cc2[N+](=O)[O-])CC1` it was 6.83%; in that of `CN(CC#CCC(c1ccccc1)c1ccccc1)C(C)(C)C`, -77% (active).
In the case of `CCn1ccnc1CN(C)Cc1nc(-c2ccc3c(c2)OCO3)no1` it was -1.19%; in that of `CC(C)C1C2=C(CC(C)(C)CC2=O)ON1c1ccccc1` (stereo not drawn), -4.1%.
The value for `C[C@@H]1CN([C@@H](C)CO)S(=O)(=O)c2ccc(C#Cc3cccc(F)c3)cc2O[C@H]1CN(C)S(=O)(=O)c1cn(C)cn1` was 7.52%; that for `Cc1ccc(C(=O)NC(C)C(c2cccs2)N2CCOCC2)cc1C` (stereo not drawn) was 2.91%; that for `CC1CCN(CC(O)COc2ccc(C(=O)c3ccccc3)cc2)CC1` (stereo not drawn) was -6.71%.
For `CC1=C(C(=O)N2CCOCC2)CC(CC(=O)NCc2cccc3ccccc23)C(=O)N1CCC1=CCCCC1` (stereo not drawn), the activity change was 1.47%.
In the case of `Cc1ccc(-c2ccc(CN3C(C(C)C)C(=O)N(Cc4cn(CCC5OCCCO5)nn4)CCS3(=O)=O)cc2)cc1` (stereo not drawn) it was -5.44%; in that of `OC(CN1C2=NCCCN2c2ccccc21)c1ccc(Br)cc1` (stereo not drawn), -80.8% (active); in that of `CCCn1c(N)c(C(=O)CSc2nnc(Cc3cccs3)n2C2CC2)c(=O)[nH]c1=O`, 7.67%.
Regarding `Cc1cc2c3ccccc3[nH]c(=O)n2n1`, the activity change is -1.28%.
In the case of `C[C@@H]1CN([C@@H](C)CO)C(=O)CCCn2nncc2CO[C@H]1CN(C)C(=O)Nc1ccc(C(F)(F)F)cc1` it was -12.6%; in that of `COc1ccc(C[C@H]2CN3C(=NC[C@H]3C)N2CCNC(=O)CCC2CCCCC2)cc1`, -109% (active); in that of `CC(=O)Nc1ccc(CN2CCC(Oc3ccc(C(=O)N4CCCC4)cc3)CC2)cc1`, 9.17%.
As for `CCOC(=O)c1c(NC(=S)SC)sc(C(=O)N2CCc3ccccc3C2)c1C`, the activity change is -4.73%.
In the case of `NC(=O)Cc1nc2scc(-c3ccc(Cl)cc3)c2c(=O)[nH]1` it was -145% (active).
With `O=C1c2ccccc2-c2ccccc2NC1O` (stereo not drawn), the activity change is 2.59%.
In the case of `O=C(Nc1cc(S(=O)(=O)N2CCOCC2)ccc1OCC(F)(F)F)c1ccc(N2CCCC2=O)cc1` it was -24.2%; in that of `O=C(CN1CCN(C(=O)c2cccc(F)c2)CC1)Nc1ccccc1F`, -0.253%; in that of `C=CCn1c(SCC(=O)NC)nnc1C12CC3CC(CC(C3)C1)C2`, -75% (active).
The value for `COC(=O)c1ccc(/C=N/NC(=O)C(=O)N2CCCCCC2)cc1` was 2.79%.
The value for `COc1ccc2[nH]c(=O)c(CN(CC3CCCO3)C(=O)Nc3ccccc3)cc2c1` (stereo not drawn) was 8.12%; that for `C[C@@H]1CCCCO[C@H](CN(C)Cc2ccccc2)[C@@H](C)CN([C@H](C)CO)C(=O)c2cc(NS(=O)(=O)c3ccc(Cl)cc3)ccc2O1` was -12%; that for `O=C(CCc1ccc(O)cc1)NN=Cc1cc(Br)ccc1O` was 1.97%.
As to `O=C(Nc1ccc(N2CCCCC2)cc1)c1cc(S(=O)(=O)N2CCOCC2)ccc1F`, the activity change is -0.576%.
In the case of `C[C@@H]1CN([C@@H](C)CO)C(=O)CCCn2nncc2CO[C@@H]1CN(C)S(=O)(=O)c1ccc(-c2ccccc2)cc1` it was 8.36%; in that of `CC1=C(N2CCN(c3ncccn3)CC2)CCC1=O`, -6.3%.
With `CCc1noc(C)c1C(=O)OCC(=O)c1ccc(NC(=O)CC(C)C)cc1`, the activity change was 7.88%.
Take `CCC1CCC2(CC1)NC(=O)N(CC(=O)Nc1ccc(OC)cc1)C2=O` (stereo not drawn): the activity change was 10.2%.
In the case of `O=C(NCCOc1ccccc1)N1[C@H]2CC[C@@H]1C=C(c1ccc(F)cc1OCc1ccccc1)C2` it was -21.8%; in that of `Cc1ccc(NC(=O)c2ccn(C(=O)Nc3ccccc3)n2)c(C)c1`, 11.1%; in that of `C[C@H](CO)N1C[C@H](C)[C@@H](CN(C)Cc2ccc3c(c2)OCO3)OCc2cnnn2CCCC1=O`, -0.449%.
The value for `Cc1nc2nc[nH]n2c(=O)c1NC(=O)c1cccc(OCC(C)C)c1` was -182% (active).
In the case of `Fc1ccccc1/C=N/Nc1cc(N2CCCCC2)ncn1` it was 11.8%.
Turning to `C[C@@H]1CN([C@H](C)CO)C(=O)c2cc(Br)cnc2O[C@@H]1CN(C)Cc1cncnc1`, the activity change was 6.02%.
The value for `CCOC(=O)Cn1c(=O)n(Cc2ccc(OC)cc2)c(=O)c2cccnc21` was -6.36%.
For `COC(=O)c1c(NC(=O)c2ccccc2F)sc2c1C(C(=O)OC)CC2` (stereo not drawn), the activity change is -2.07%.
The value for `C[C@H]1CN([C@@H](C)CO)S(=O)(=O)c2ccc(Br)cc2O[C@H]1CN(C)C(=O)c1cnccn1` was 10.6%.
The value for `O=C(COc1ccc(S(=O)(=O)N2CCCC2)cc1[N+](=O)[O-])N1CCCCC1` was -5.01%; that for `CCc1nccn1S(=O)(=O)c1cccc([N+](=O)[O-])c1` was -98.3% (active); that for `CCc1cc(C(N)=O)c(NC(=O)c2ccc(OC)cc2)s1` was 3.81%.
The value for `O=C(Cc1cccs1)Nc1nnc(SCc2ccc(F)cc2)s1` was 3.31%.
